OvCa metastasis: ovarian cancer metastasis inhibition, 3D TME model; SKOV3ip1-GFP adhesion/invasion on 3D omental model, fluorescence; Potency, µM (titrated, usually from 45.8 µM), for the others: at the top dose activity change, negative = inhibition, most hits filed as inhibitors; actives 0.1% (n = 46,000); AID 1963576;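 note: plate controls were DMSO wells for no effect and tomatine positive control wells for full effect; nearly all actives have a fitted effect of over 65% in size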
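A 3D layer of primary human omental fibroblasts, mesothelial cells, fibronectin and collagen I, grown 48 hr, received SKOV3ip1-GFP cells in serum-free medium plus compounds at 0.36-46 umol/L. After 2 hr RT and 16 hr 37 C, fixed adherent GFP cells were counted; normalized to DMSO and tomatine.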
pS6 MEF inh: mTORC1 pathway inhibition measured by phospho-rpS6. Tsc2-/- p53-/- MEF, phospho-rpS6 immunofluorescence/PI, 24 h. Potency, µM (top dose mostly 38.3 µM), for the others: at the top dose activity change, negative = inhibition, hits mostly inhibitors. actives 0.78% (n = 44,000);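 note: plate controls were DMSO for no effect and rapamycin for full effect; nearly all actives have a fitted effect of over 50% in size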
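Immunofluorescence of rpS6 phosphorylation in Tsc2-/-, p53-/- MEFs after 24 h compound exposure, normalized to propidium iodide signal. Activity is expressed as % positive cells, thresholded with 7.5 nM rapamycin.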
S16 F2sN tox: S16 Schwann cell cytotoxicity. Potency, µM (top dose mostly 57.5 µM), inactives show at the highest dose activity change, negative = cytotoxicity, usual class: cytotoxic. S16 Pmp22-F2sN Schwann cells viability, CellTiter-Glo, 24 h. actives 0.48% (n = 43,000); note: % is set by controls: 0 for no effect and ±100 for the full control effect; nearly all actives have a fitted effect of over 65% in size
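Rat S16 Schwann reporter line, 24 h treatment with library compounds delivered at 23 nL per well. Cell viability by CellTiter-Glo luminescence.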
NTMT1 inhibitor: NTMT1 methyltransferase inhibition; AID 1645870; Potency, µM (highest dose often 114 µM), for inactives: top-dose activity change, negative = inhibition, hits mostly inhibitors; actives 2.5% (n = 59,000); NTMT1 MTase-Glo SAH luminescence, purified enzyme;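 note: plate controls were DMSO vehicle for no effect and no enzyme for full effect; nearly all actives have a fitted effect of over 65% in size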
GALC G270D up: raises human GALC G270D mutant activity in cells; P54803; 145M-Twi-hGALC-G270D cells (Twitcher mouse brain line with human GALC G270D), HMU-beta-Gal fluorescence, 48 h; Potency, µM (series often up to 57.5 µM), actives largely listed as activators; actives 0.1% (n = 45,000); note: 0% is about no effect; nearly all actives have a fitted effect of over 65% in size
Target sequence (P54803 whole entry G286D): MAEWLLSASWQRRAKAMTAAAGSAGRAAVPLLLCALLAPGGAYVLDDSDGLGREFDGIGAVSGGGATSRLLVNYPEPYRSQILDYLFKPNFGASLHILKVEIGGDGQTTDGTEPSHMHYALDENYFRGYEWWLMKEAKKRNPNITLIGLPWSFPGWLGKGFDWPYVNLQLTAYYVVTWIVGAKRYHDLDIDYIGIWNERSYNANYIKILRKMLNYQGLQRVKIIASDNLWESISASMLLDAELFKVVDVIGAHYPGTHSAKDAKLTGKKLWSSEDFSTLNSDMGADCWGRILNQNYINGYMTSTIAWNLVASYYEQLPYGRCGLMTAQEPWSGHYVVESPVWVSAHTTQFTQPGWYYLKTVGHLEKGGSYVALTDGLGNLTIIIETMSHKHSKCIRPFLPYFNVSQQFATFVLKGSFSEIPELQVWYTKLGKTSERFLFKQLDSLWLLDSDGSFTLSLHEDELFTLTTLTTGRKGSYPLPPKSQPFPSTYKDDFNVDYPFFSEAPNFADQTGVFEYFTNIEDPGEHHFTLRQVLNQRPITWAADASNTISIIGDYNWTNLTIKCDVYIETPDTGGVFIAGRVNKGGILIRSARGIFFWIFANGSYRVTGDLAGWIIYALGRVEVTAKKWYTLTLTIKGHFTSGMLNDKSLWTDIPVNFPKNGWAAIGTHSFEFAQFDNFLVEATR
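Mutant human GALC (G270D), stably expressed in a Twitcher mouse brain cell line lacking endogenous GALC, is measured in live-treated cells via 6-hexadecanoylamino-4-methylumbelliferyl-β-galactoside hydrolysis (0.1 mM final, pH 5.2) with fluorescent detection.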
PMP22 txn: modulates PMP22 transcription in S16 Schwann cells | S16 Pmp22-F2sN Schwann cells (luciferase reporters placed in the Pmp22 gene), FLuc/NLuc coincidence luminescence, 24 h | Potency, µM (top dose mostly 57.5 µM), inactives show at the highest dose activity change, negative = inhibition, usual class: inhibitors | actives 2% (n = 43,000) | AID 1508649; active = clear falling dose curves in both reporters; inconclusive = both reporters move, but less clearly or upward; inactive = either reporter flat; the % is the NLuc reporter signal; note: % is set by controls: 0 for no effect and ±100 for the full control effect
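Reporter cells (S16 Pmp22-F2sN, 500–1,000 per well) exposed to compounds for 24 h, 37C, 5% CO2; lysis with FLuc read after 10 min, then Stop&Glo and NLuc read after 10 min.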
Starred values were filed as active, the others as inactive; ! = not confirmed by another sample; [ ] = dose if it differs, or a comment. An excerpt weighted towards active compounds, which were near 3.6% of everything screened. Unless noted, calls come from the whole dose curve; as a rule, active = well fitted curve in the direction sought with a large enough effect; inconclusive = small, poorly fitted or top-dose-only effect, or another doubt; inactive = no such curve, though single readings can be large; an effect the other way counts as inactive or inconclusive. Potency is the fitted concentration of half-maximal effect.

For COc1ccc(C(=O)Nc2ccc3nc4n(c(=O)c3c2)CCCCC4)cc1OC the results were OvCa metastasis 2%, pS6 MEF inh 2%, S16 F2sN tox 3%, NTMT1 inhibitor 4%, GALC G270D up inactive and PMP22 txn inconclusive.
For COc1ccc(C(=O)Nc2ccc(N3CCN(c4ccccc4)CC3)c(C(=O)O)c2)cc1 the results were OvCa metastasis -1%, pS6 MEF inh -1%, S16 F2sN tox 4%, NTMT1 inhibitor 18%, GALC G270D up inactive and PMP22 txn 17%.
CC[N+](CC)(CC)CCOC(=O)C(C1CCCC1)C1CCCC1 was read as NTMT1 inhibitor -20%[57.5 µM] and GALC G270D up inactive.
Screening CC(C)(Sc1ccc(CCN(CCCCC2CCCCC2)C(=O)NC2CCCCC2)cc1)C(=O)O returned OvCa metastasis 11% and NTMT1 inhibitor 32µM*!.
For O=c1[nH]sc2cc(Cl)ccc12 the results were NTMT1 inhibitor 2.8µM* and GALC G270D up inactive.
C[N+](C)([O-])CCNc1ccc(NCC[N+](C)(C)[O-])c2c1C(=O)c1c(O)ccc(O)c1C2=O was read as OvCa metastasis -15% and NTMT1 inhibitor inconclusive.
Screening CCN1C(=O)c2ccccc2S(=O)c2ccc(C(=O)N3CCN(c4ccccc4)CC3)cc21 (stereo not given) returned OvCa metastasis inactive, pS6 MEF inh -8%, S16 F2sN tox inconclusive, NTMT1 inhibitor 2%, GALC G270D up inactive and PMP22 txn inconclusive.
`O=C(Cn1c(-c2cccs2)cc2ccccc21)NCCCN1CCN(c2ccccc2F)CC1` gave OvCa metastasis inconclusive, pS6 MEF inh -4%, S16 F2sN tox inconclusive, NTMT1 inhibitor -6%, GALC G270D up inactive and PMP22 txn inconclusive.
`Cc1cc(C(=O)N2CCN(c3ccccc3F)CC2)c2c(C)nn(-c3ccccc3)c2n1` gave OvCa metastasis 12%, pS6 MEF inh 0%, S16 F2sN tox -9%, NTMT1 inhibitor 25%, GALC G270D up inactive and PMP22 txn 4%.
For COc1ccc(C2Nc3ccccc3C(=O)N2Cc2ccccn2)cc1COc1c(C)cccc1C (stereo not given) the results were NTMT1 inhibitor 6%.
Screening Cc1ccccc1C(=O)n1ccc2cc(-c3nc(NC(=O)Cc4ccc5c(c4)OCO5)sc3C)ccc21 returned NTMT1 inhibitor 5%.
`CCC1=Nc2cc(C(=O)NC3CCC(C)CC3)ccc2Sc2ccc(C)cc21` (stereo not given) gave OvCa metastasis 3%, pS6 MEF inh inconclusive, S16 F2sN tox -3%, NTMT1 inhibitor 16%, GALC G270D up inactive and PMP22 txn 5.7µM*.
CCCN(CCC)CC(O)Cn1cc(/C=C/C(=O)c2ccc(OC)cc2)c2ccccc21 (stereo not given) was read as OvCa metastasis inconclusive, pS6 MEF inh 15µM*, S16 F2sN tox inconclusive, NTMT1 inhibitor -5%, GALC G270D up 28µM* and PMP22 txn inconclusive.
For CCOc1ccc(/C=C(\C#N)C(=O)Nc2sc3c(c2C(=O)OC)C(C(=O)OC)CC3)cc1OC (stereo not given) the results were OvCa metastasis -3%, pS6 MEF inh -7%, S16 F2sN tox 1%, NTMT1 inhibitor 10µM*, GALC G270D up inactive and PMP22 txn -40%.
O=C(Nc1nc2ccc(F)cc2s1)c1nc(S(=O)(=O)Cc2ccccc2)ncc1Cl was read as OvCa metastasis inconclusive, pS6 MEF inh -8%, S16 F2sN tox 6.3µM*, NTMT1 inhibitor 6%, GALC G270D up inactive and PMP22 txn 6.2µM*.
Screening CC/C=C\CC1C(=O)C=CC1(CCCCC1CCC(=O)O1)OC(C)=O (stereo not given) returned NTMT1 inhibitor -3%[29.8 µM].
For CCS(=O)(=O)c1ncc(Cl)c(C(=O)Nc2ccc(S(=O)(=O)N(C)c3ccccc3)cc2)n1 the results were OvCa metastasis -12%, pS6 MEF inh 0.41µM*, S16 F2sN tox 4.5µM*, NTMT1 inhibitor 2%, GALC G270D up inactive and PMP22 txn 1µM*.
For CC(=O)c1cccc(NC(=O)CCCN2C(=O)COc3ccc(C)cc32)c1 the results were OvCa metastasis 8%, pS6 MEF inh -10%, S16 F2sN tox inconclusive, NTMT1 inhibitor 79µM*, GALC G270D up inactive and PMP22 txn inconclusive.
Screening CC1CCCC(O)CCC/C=C/c2cc(OS(=O)(=O)O)cc(O)c2C(=O)O1 (stereo not given) returned NTMT1 inhibitor 13µM*.
`O=c1[nH]cnc2nc[nH]c12` gave NTMT1 inhibitor 22µM* and GALC G270D up inactive.
`Cc1cccc(C(=O)Nc2ccc(N3CC=C(c4ccccc4C)CC3)c(C(=O)O)c2)c1` gave OvCa metastasis 2%, pS6 MEF inh -5%, S16 F2sN tox -4%, NTMT1 inhibitor 40µM*, GALC G270D up inactive and PMP22 txn -4%.
`Nc1ncnc2c1ncn2[C@@H]1O[C@@H](CO)[C@H](O)[C@H]1O` gave OvCa metastasis 0% and NTMT1 inhibitor -27%[57.5 µM].
COc1ccc(-n2c(/C=C/c3ccccc3F)nc3cc(OC)c(OC)cc3c2=O)cc1Cl was read as OvCa metastasis 5%, pS6 MEF inh 5%, S16 F2sN tox 10µM*, NTMT1 inhibitor 2%, GALC G270D up inactive and PMP22 txn -29%.
CN1c2cc(Cl)ccc2-c2nc(SCC(=O)Nc3ccc(F)cc3F)ncc2S1(=O)=O was read as OvCa metastasis -7%, pS6 MEF inh -7%, S16 F2sN tox 25µM*, NTMT1 inhibitor 6%, GALC G270D up inactive and PMP22 txn inconclusive.
For Nc1ccc2c(c1)CN1C(=O)c3ccccc3C1=N2 the results were NTMT1 inhibitor 13µM* and GALC G270D up inactive.
For CC(=CC(=O)Nc1ccccc1C(=O)O)c1ccc2ccccc2c1 the results were OvCa metastasis -14% and NTMT1 inhibitor 34µM*.
For CC(C)CCC[C@@H](C)[C@H]1CC[C@H]2[C@@H]3CC(=O)[C@H]4C[C@@H](O)CC[C@]4(C)[C@H]3CC[C@]12C the results were NTMT1 inhibitor -22%[57.5 µM].
Cc1ccc(Nc2nnc(Cc3ccncc3)c3ccccc23)cc1Br was read as NTMT1 inhibitor 1%.
